Here are results for 40 compounds from PubChem BioAssay (Tox21).

Inconclusive results are not listed. Entries that show only a call come without a potency. A number with no mark means an inactive call. The source made the active and inactive calls. Calls come from the whole dose curve; as a rule, active = well fitted activation curve with a large enough effect; inconclusive = small, poorly fitted or top-dose-only effect; inactive = flat fitted curve, though single readings scatter.

The nature of this assay: qHTS assay to identify small molecule phospholipidosis (PLD) inducers (AID 1259344). The settings on record: HepG2 phospholipidosis, LipidTOX Red imaging, 24 h; series mostly up to 38.3 µM. From the text:
National Center for Advancing Translational Sciences [NCATS]
Drug-induced Phospholipidosis (PLD) caused by cationic amphiphilic drugs is characterized by the appearance of unicentric or multicentric-lamellar bodies when viewed under electron microscope. Electron microscopy is the gold standard method for PLD detection, however, this method is time-consuming and labor intensive, making it unsuitable for evaluating a large set of compounds. A cell-based phospholipidosis assay has been developed using the LipidTox reagent in HepG2 cells and miniaturized into a 1536-well plate format. Drug induced phospholipid accumulation is stained with the LipidTox dyes in red color which then is determined using an automated high content screening system.
HepG2 cells are dispensed at 900 cells/3 uL/well into Collagen I-coated 1536-well black-wall/clear-bottom assay plates (Greiner Bio-One, Monroe, NC) using the Multidrop Combi 8 channel dispenser (Thermo Fisher, Waltham, MA, USA). The assay plates are incubated at 37 C for 4 hours to allow the cell attachment. 3 uL of 1:500 LipidTOX Red dye is added using the dispenser, and then 23 nL compounds are added via a Wako Pintool station (Wako Automation, San Diego, CA). Amiodarone, a known PLD inducer, was used as a positive control and DMSO was used as a negative control. The assay plates were then incubated at 37 C for 24 hours.
For fixations, 4 uL of 8% paraformaldehyde fixative solution containing 10 ug/mL Hoechst 33342 in Dulbecco's phosphate-buffered saline (DPBS) is added using a Kalypsys washer/dispenser (Kalypsys, San Diego, CA, USA). After incubation at room temperature for 30 min, the assay plates are washed once with DPBS using a Kalypsys washer/dispenser. The assay plates are then sealed and stored at 4 C before imaging. The fluorescence intensities (595 nm excitation, 615 nm emission for LipidTOX; 352 nm excitation, 461 nm emission for Hoechst 33342) are measured using an ImageXpress Micro Widefield High Content Screening System (Molecular Devices, Sunnyvale, CA, USA) with a 20x Plan Fluor objective. Images are acquired for one site in each well and analyzed with the MetaXpress software (Molecular Devices) using the Transfluor module. Several algorithmic outputs, such as pit count per well, pit count per cell, pit integrated intensity per well, and pit integrated intensity per cell, are used for quantitative image analysis for PLD.
Background: Quantitative high-throughput screening tests each substance at several concentrations.
As to `CC(C)NCC(O)c1ccc(NS(C)(=O)=O)cc1` (stereo not given), the Potency result is “inactive”. On the same count and under the same terms, the same measure for `CN1CC(=O)NC1=N`: “inactive”; for `Brc1c(NC2=NCCN2)ccc2nccnc12`: “inactive”; for `O=C(O)COc1nn(Cc2ccccc2)c2ccccc12`: “inactive”. Same read-out and setting: the same measure for `COC(=O)[C@@H](N)Cc1ccc(O)c(O)c1`: “inactive”; for `O=C(O)CN(CCOCCOCCN(CC(=O)O)CC(=O)O)CC(=O)O`: “inactive”.

Consider `CC(C)CCCC(C)N` (stereo not given), for which the Potency entry is “inactive”. The same measure, in the same setting: the result for `O=S(O)CO` reads “inactive”. On to `CCCCC(CC)COC(=O)c1ccccc1O` (stereo not given), for which the Potency result was “inactive”.

Turning to `CC(=O)OCC(=O)[C@@]1(O)CCC2C3CCC4=CC(=O)CC[C@]4(C)C3[C@@H](O)C[C@@]21C` (stereo not given in full), the Potency entry was “inactive”. The same measure, in the same setting: the same measure for `COc1nc(N)nc2c1ncn2[C@@H]1O[C@H](CO)[C@@H](O)[C@@H]1O`: “inactive”. Same read-out and setting: the result for `CCN1CCC[C@H]1CNC(=O)c1c(O)c(Cl)cc(Cl)c1OC` reads “inactive”. Still for that read-out and setting: the same measure for `CCCN1CCCC[C@H]1C(=O)Nc1c(C)cccc1C`: “inactive”. On to `NCCc1cnc[nH]1`, for which the Potency result is “inactive”. Same read-out and setting: the result for `O=c1[nH]c(=O)n([C@H]2C[C@H](O)[C@@H](CO)O2)cc1I` reads “inactive”; that for `N[C@H](C(=O)O)c1ccc(O)cc1`, “inactive”. With `COc1ccccc1OCC(O)CN1CCN(CC(=O)Nc2c(C)cccc2C)CC1` (stereo not given), the Potency entry is “inactive”.

On to `O=c1cc(-c2ccccc2)oc2ccccc12`, for which the PLD induction is -2.02% [at 3.15 µM]. As for `CC(C)(c1ccc(O)cc1)c1ccc(O)cc1`, the Potency entry was “inactive”. The same measure, in the same setting: the result for `C[C@@H]1CCN(C(=O)[C@H](CCCN=C(N)N)NS(=O)(=O)c2cccc3c2NC[C@H](C)C3)[C@@H](C(=O)O)C1` reads “inactive”; that for `CO[C@]12C[C@@H](COC(=O)c3cncc(Br)c3)CN(C)[C@@H]1Cc1cn(C)c3cccc2c13`, “inactive”. Consider `O=C[C@H](O)[C@@H](O)[C@H](O)[C@H](O)CO`, for which the PLD induction was -4.07% [at 7.66 µM]. Turning to `CCN(CC)CCNC(=O)c1cc(S(C)(=O)=O)ccc1OC`, the Potency result is “inactive”.

`Cc1cccn2c(=O)c(-c3nnn[nH]3)cnc12`: the Potency entry is “inactive”.

Consider `NC(=O)c1cn(Cc2c(F)cccc2F)nn1`, for which the Potency result was “inactive”. On the same count and under the same terms, the result for `COC(=O)C1=C(C)NC(C)=C(C(=O)OC)C1c1ccccc1[N+](=O)[O-]` reads “inactive”; that for `CCOC(=O)Nc1ccc(NCc2ccc(F)cc2)nc1N`, “inactive”. Regarding `CCCN(CCC)CCc1cccc2c1CC(=O)N2`, the Potency entry is “inactive”.

On to `NS(=O)(=O)c1cc(C(=O)O)cc(N2CCCC2)c1Oc1ccccc1`, for which the Potency result is “inactive”. Turning to `Cc1cccc(C)c1NC(=O)C(C)N` (stereo not given), the Potency entry was “inactive”. Consider `COc1ccc2c(c1)c(CC(=O)OCC(=O)O)c(C)n2C(=O)c1ccc(Cl)cc1`, for which the Potency result is “inactive”. The same measure, in the same setting: the result for `CC(=O)OCC(=O)[C@@]1(O)CC[C@H]2[C@@H]3CCC4=CC(=O)CC[C@]4(C)[C@H]3C(=O)C[C@@]21C` reads “inactive”; that for `CCOc1ccc(C(=O)OCCN(CC)CC)cc1`, “inactive”. Turning to `CCCc1cc(C(N)=S)ccn1`, the Potency result is “inactive”. Take `N=C(N)c1ccc(OCCCOc2ccc(C(=N)N)cc2)cc1`: the PLD induction was -2.77% [at 0.306 µM]. Turning to `NS(=O)(=O)c1cc2c(cc1Cl)NC(C1CC3C=CC1C3)NS2(=O)=O` (stereo not given), the Potency entry was “inactive”. With `CCOC(=O)c1c(C)n(C)c2ccc(O)cc12`, the Potency result was “inactive”. The same measure, in the same setting: the result for `CC1(C)CO[C@@H](CC(=O)O)CN1` reads “inactive”; that for `CCOC(=O)c1cccc(N)c1`, “inactive”; that for `CO/N=C(/C(=O)N[C@@H]1C(=O)N2C(C(=O)OCOC(=O)C(C)(C)C)=C(C)CS[C@H]12)c1csc(N)n1`, “inactive”.
